# Test results as given in the supplement of paper PMC8728848.
# The sample as a whole holds a higher share of the strongest signals than the screen did.
# B1: F17aG (Escherichia coli), Q99003 (protein)
# chain: MTNFYKVFLAVFILVCCNISQAAVSFIGSTENDVGPSLGSYSRTHAMDNLPFVYDTRNKIGYQNANVWHISKGFCVGLDGKVDLPVVGSLDGQSIYGLTEEVGLLIWMGDTKYSRGTAMSGNSWENVFSGWCVGANTASTQGLSVRVTPVILKRNSSARYSVQKTSIGSIRMRPYNGSSAGSVQTTVNFSLNPFTLNDTVTSCRLLTPSAVNVSLAAISAGQLPSSGDEVVAGTTSLKLQCDAGVTVWATLTDATTPSNRSDILTLTGASTATGVGLRIYKNTDSTPLKFGPDSPVKGNENQWQLSTGTETSPSVRLYVKYVNTGEGINPGTVNGISTFTFSYQ
# Key:
# Assay in all cases: glycan array binding signal (z-score within array); higher = stronger binding
# Conditions in all cases: glycan notation: IUPAC condensed, linker removed
# [1] = molecular target: Fuc(a1-2)Gal(b1-3)GalNAc(b1-3)Gal(a1-4)Gal(b1-4)Glc
# Summary of the method: (§1)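 The binding signal is a Z-score computed within each array and averaged over linkers. Arrays of the same protein sequence at different concentrations or buffers were also averaged together. Data originate from 3228 arrays in the Consortium for Functional Glycomics database, kept only where the protein sequence was available.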
# [2] = molecular target: Fuc(a1-2)Gal(b1-3)GlcNAc(b1-3)[Fuc(a1-3)[Gal(b1-4)]GlcNAc(b1-6)]Gal(b1-4)Glc
# Summary of the method: as §1
# [3] = molecular target: Fuc(a1-2)Gal(b1-3)[Fuc(a1-4)]GlcNAc(b1-2)Man(a1-3)[Fuc(a1-2)Gal(b1-3)[Fuc(a1-4)]GlcNAc(b1-2)Man(a1-6)]Man(b1-4)GlcNAc(b1-4)GlcNAc
# Summary of the method: as §1
# [4] = molecular target: Fuc(a1-2)Gal(b1-3)[Fuc(a1-4)]GlcNAc(b1-3)[Fuc(a1-3)[Gal(b1-4)]GlcNAc(b1-6)]Gal(b1-4)Glc
# Summary of the method: as §1
# [5] = molecular target: Fuc(a1-2)Gal(b1-4)[Fuc(a1-3)]GlcNAc(b1-2)[Fuc(a1-2)Gal(b1-4)[Fuc(a1-3)]GlcNAc(b1-4)]Man(a1-3)[Fuc(a1-2)Gal(b1-4)[Fuc(a1-3)]GlcNAc(b1-2)Man(a1-6)]Man(b1-4)GlcNAc(b1-4)GlcNAc
# Summary of the method: as §1
# [6] = molecular target: Fuc(a1-2)[GalNAc(a1-3)]Gal(b1-3)GlcNAc(b1-2)Man(a1-3)[Fuc(a1-2)[GalNAc(a1-3)]Gal(b1-3)GlcNAc(b1-2)Man(a1-6)]Man(b1-4)GlcNAc(b1-4)[Fuc(a1-6)]GlcNAc
# Summary of the method: as §1
# [7] = molecular target: Fuc(a1-2)[GalNAc(a1-3)]Gal(b1-3)GlcNAc(b1-3)GalNAc
# Summary of the method: as §1
# [8] = molecular target: Fuc(a1-2)[GalNAc(a1-3)]Gal(b1-4)GlcNAc(b1-3)Gal(b1-4)GlcNAc(b1-3)Gal(b1-4)GlcNAc
# Summary of the method: as §1
# [9] = molecular target: Gal(a1-3)Gal(b1-4)GlcNAc(b1-3)GalNAc
# Summary of the method: as §1
# [10] = molecular target: Gal(a1-3)Gal(b1-4)[Fuc(a1-3)]GlcNAc(b1-2)Man(a1-3)[Gal(a1-3)Gal(b1-4)[Fuc(a1-3)]GlcNAc(b1-2)Man(a1-6)]Man(b1-4)GlcNAc(b1-4)GlcNAc
# Summary of the method: as §1
# [11] = molecular target: Gal(a1-4)Gal(b1-4)GlcNAc(b1-3)Gal(b1-4)Glc
# Summary of the method: as §1
# Gal(b1-2)Gal = molecular target: Gal(b1-2)Gal
# Summary of the method: as §1
# Gal(b1-3)Gal(b1-4)GlcNAc = molecular target: Gal(b1-3)Gal(b1-4)GlcNAc
# Summary of the method: as §1
# [12] = molecular target: Gal(b1-3)GlcNAc(b1-3)Gal(b1-4)Glc
# Summary of the method: as §1
# [13] = molecular target: Gal(b1-3)GlcNAc(b1-3)Gal(b1-4)GlcNAc
# Summary of the method: as §1
# [14] = molecular target: Gal(b1-3)[Fuc(a1-4)]GlcNAc(b1-2)Man(a1-3)[Gal(b1-3)[Fuc(a1-4)]GlcNAc(b1-2)Man(a1-6)]Man(b1-4)GlcNAc(b1-4)GlcNAc
# Summary of the method: as §1
# [15] = molecular target: Gal(b1-3)[Neu5Ac(a2-6)]GalNAc
# Summary of the method: as §1
# Gal(b1-4)GlcNAc = molecular target: Gal(b1-4)GlcNAc
# Summary of the method: as §1
# [16] = molecular target: Gal(b1-4)GlcNAc(b1-2)Man(a1-3)[Gal(b1-4)GlcNAc(b1-2)Man(a1-6)]Man(b1-4)GlcNAc(b1-4)GlcNAc
# Summary of the method: as §1
# [17] = molecular target: Gal(b1-4)GlcNAc(b1-3)Gal(b1-4)Glc
# Summary of the method: as §1
# [18] = molecular target: Gal(b1-4)GlcNAc(b1-3)[GlcNAc(b1-6)]Gal(b1-4)GlcNAc
# Summary of the method: as §1
# [19] = molecular target: Gal(b1-4)GlcNAc(b1-6)Gal(b1-4)GlcNAc(b1-6)GalNAc
# Summary of the method: as §1
# Gal3S(b1-3)GalNAc = molecular target: Gal3S(b1-3)GalNAc
# Summary of the method: as §1
# [20] = molecular target: GalNAc(b1-3)Gal(a1-4)Gal(b1-4)GlcNAc(b1-3)Gal(b1-4)Glc
# Summary of the method: as §1
# GalNAc(b1-3)GalNAc = molecular target: GalNAc(b1-3)GalNAc
# Summary of the method: as §1
# Glc(a1-4)Glc = molecular target: Glc(a1-4)Glc
# Summary of the method: as §1
# [21] = molecular target: GlcNAc(a1-4)Gal(b1-3)GlcNAc
# Summary of the method: as §1
# [22] = molecular target: GlcNAc(a1-4)Gal(b1-4)GlcNAc(b1-3)Gal(b1-4)GlcNAc
# Summary of the method: as §1
# [23] = molecular target: GlcNAc(a1-6)Gal(b1-4)GlcNAc
# Summary of the method: as §1
# [24] = molecular target: GlcNAc(b1-2)Man(a1-3)[GlcNAc(b1-2)Man(a1-6)]Man(b1-4)GlcNAc(b1-4)[Fuc(a1-6)]GlcNAc
# Summary of the method: as §1
# GlcNAc(b1-3)Gal = molecular target: GlcNAc(b1-3)Gal
# Summary of the method: as §1
# GlcNAc(b1-3)Gal(b1-4)Glc = molecular target: GlcNAc(b1-3)Gal(b1-4)Glc
# Summary of the method: as §1
# [25] = molecular target: GlcNAc(b1-3)Gal(b1-4)GlcNAc
# Summary of the method: as §1
# [26] = molecular target: GlcNAc(b1-3)[GlcNAc(b1-6)]Gal(b1-4)GlcNAc
# Summary of the method: as §1
# [27] = molecular target: GlcNAc(b1-3)[GlcNAc(b1-6)]GlcNAc(b1-4)GlcNAc
# Summary of the method: as §1
# GlcNAc3Prop(b1-4)GlcNAc = molecular target: GlcNAc3Prop(b1-4)GlcNAc
# Summary of the method: as §1
# [28] = molecular target: Neu5Ac(a2-3)Gal(b1-4)GlcNAc(b1-3)Gal
# Summary of the method: as §1
# [29] = molecular target: Neu5Ac(a2-3)Gal(b1-4)[Fuc(a1-3)]GlcNAc6S
# Summary of the method: as §1
# [30] = molecular target: Neu5Ac(a2-3)Gal6S(b1-4)GlcNAc
# Summary of the method: as §1
# [31] = molecular target: Neu5Ac(a2-3)Gal6S(b1-4)[Fuc(a1-3)]GlcNAc
# Summary of the method: as §1
# [32] = molecular target: Neu5Ac(a2-3)[GalNAc(b1-4)]Gal(b1-4)Glc
# Summary of the method: as §1
# [33] = molecular target: Neu5Ac(a2-3)[GalNAc(b1-4)]Gal(b1-4)GlcNAc
# Summary of the method: as §1
# [34] = molecular target: Neu5Ac(a2-6)Gal(b1-4)GlcNAc(b1-2)Man(a1-3)Man(b1-4)GlcNAc(b1-4)GlcNAc
# Summary of the method: as §1
# [35] = molecular target: Neu5Ac(a2-6)Gal(b1-4)GlcNAc(b1-2)Man(a1-6)Man(b1-4)GlcNAc(b1-4)GlcNAc
# Summary of the method: as §1
# [36] = molecular target: Neu5Ac(a2-8)Neu5Ac(a2-8)Neu5Ac
# Summary of the method: as §1
# Neu5Ac(b1-6)GalNAc = molecular target: Neu5Ac(b1-6)GalNAc
# Summary of the method: as §1
binder,measurement,setting,value
B1,glycan array binding signal (z-score),[1],-0.23
same,glycan array binding signal (z-score),[2],-0.148
same,glycan array binding signal (z-score),[3],-0.169
same,glycan array binding signal (z-score),[4],-0.139
same,glycan array binding signal (z-score),[5],-0.163
same,glycan array binding signal (z-score),[6],-0.143
same,glycan array binding signal (z-score),[7],-0.113
same,glycan array binding signal (z-score),[8],0.023
same,glycan array binding signal (z-score),[9],-0.168
same,glycan array binding signal (z-score),[10],-0.157
same,glycan array binding signal (z-score),[11],-0.154
same,glycan array binding signal (z-score),Gal(b1-2)Gal,-0.25
same,glycan array binding signal (z-score),Gal(b1-3)Gal(b1-4)GlcNAc,-0.151
same,glycan array binding signal (z-score),[12],-0.252
same,glycan array binding signal (z-score),[13],-0.236
same,glycan array binding signal (z-score),[14],-0.119
same,glycan array binding signal (z-score),[15],-0.205
same,glycan array binding signal (z-score),Gal(b1-4)GlcNAc,-0.14
same,glycan array binding signal (z-score),[16],-0.254
same,glycan array binding signal (z-score),[17],-0.147
same,glycan array binding signal (z-score),[18],1.53
same,glycan array binding signal (z-score),[19],-0.312
same,glycan array binding signal (z-score),Gal3S(b1-3)GalNAc,-0.244
same,glycan array binding signal (z-score),[20],-0.179
same,glycan array binding signal (z-score),GalNAc(b1-3)GalNAc,1.69
same,glycan array binding signal (z-score),Glc(a1-4)Glc,-0.243
same,glycan array binding signal (z-score),[21],-0.089
same,glycan array binding signal (z-score),[22],-0.182
same,glycan array binding signal (z-score),[23],-0.243
same,glycan array binding signal (z-score),[24],-0.17
same,glycan array binding signal (z-score),GlcNAc(b1-3)Gal,3.9
same,glycan array binding signal (z-score),GlcNAc(b1-3)Gal(b1-4)Glc,8.79
same,glycan array binding signal (z-score),[25],4.77
same,glycan array binding signal (z-score),[26],5.68
same,glycan array binding signal (z-score),[27],2.15
same,glycan array binding signal (z-score),GlcNAc3Prop(b1-4)GlcNAc,11.7
same,glycan array binding signal (z-score),[28],-0.158
same,glycan array binding signal (z-score),[29],0.084
same,glycan array binding signal (z-score),[30],-0.233
same,glycan array binding signal (z-score),[31],-0.245
same,glycan array binding signal (z-score),[32],0.025
same,glycan array binding signal (z-score),[33],-0.241
same,glycan array binding signal (z-score),[34],-0.177
same,glycan array binding signal (z-score),[35],-0.167
same,glycan array binding signal (z-score),[36],-0.234
same,glycan array binding signal (z-score),Neu5Ac(b1-6)GalNAc,-0.34
